# ADAM17 inh: inhibits human ADAM17. recombinant ADAM17, EDANS/DABCYL FRET peptide cleavage. inhibition, % at 6.95 µM. 370,000 compounds, 0.83% hits;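 active = inhibition above the mean of compounds lying between control limits plus 3 SD, set per campaign, cut at about 8.5% in these data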;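 also: 0% = DMSO-only wells as the low control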
# proKLK7 act: activates the human kallikrein-7 zymogen; activation, % at 7 µM; AID 652039; P49862; purified proKLK7, EDANS-DABCYL substrate fluorescence; 100% is mature enzyme control, 0% vehicle; 370,000 compounds, 0.9% hits;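 active = activation above the mean of all tested compounds plus 3 SD, computed per campaign excluding outliers beyond control limits, cut at about 13% in these data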
# ADAM10 inh: ADAM10 inhibition, QFRET primary screen | 370,000 compounds, 0.62% hits | inhibition, % at 7 µM | AID 720582 | recombinant ADAM10, EDANS/DABCYL FRET peptide cleavage, 3 h;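 active = inhibition above a per-campaign cutoff equal to the mean of compounds falling between control-based bounds plus 3 SD, cut at about 20% in these data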;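 also: 0% = DMSO wells while the 100% control is not disclosed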
# NR3A LBD binder: modulates the human NR3A ligand-binding domain; NR3A LBD differential scanning fluorimetry, Tm shift; 0% = protein alone, 100% = glycine-bound protein; Tm shift relative to glycine control, % at 25 µM; 340,000 compounds, 2.5% hits; AID 1259313;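 active = melting temperature shift of at least 10% of the positive control shift, at one fixed dose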
# FAS TE block: FAS thioesterase (human) inhibition | recombinant FAS-TE, OMFH fluorogenic substrate, fluorescence endpoint | P49327 | inhibition, % at 15 µM | 360,000 compounds, 0.67% hits;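 active = compounds whose normalised, plate-corrected inhibition of enzyme fluorescence in the single-dose primary screen is 50% or more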;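 also: 0% = DMSO with enzyme and 100% = substrate without enzyme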
# FAS-TE inh conf: confirmation of human fatty acid synthase thioesterase inhibitors; inhibition, % at 15 µM; recombinant FAS-TE, OMFH fluorogenic substrate, fluorescence; AID 624325; 2,300 compounds, 45% hits; shares compounds with FAS TE block;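 active = compounds inhibiting the enzyme by at least 50% at 15 µM in any one of the replicates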;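 also: 0% = enzyme with DMSO only and 100% = wells lacking enzyme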
# KLK7 act conf: proKLK7 activation, confirmation | AID 686949 | purified proKLK7, EDANS-DABCYL substrate fluorescence; scaled: vehicle 0, mature enzyme 100 | shares compounds with proKLK7 act | activation, % at 7 µM | 3,200 compounds, 68% hits;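 active = activation, as change over the incubation, above the mean of all tested compounds plus 3 SD, cut at about 13% in these data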
# EDANS-DABCYL int: optically interferes with EDANS-DABCYL signal, flagging KLK7 hits; EDANS-DABCYL substrate fluorescence interference, no enzyme, 4 h; solvent 0%, active enzyme control 100%; 3,200 compounds, 80% hits; shares compounds with proKLK7 act; AID 686952; activation, % at 7 µM;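 active = activation above the all-compound mean plus 3 SD, ignoring values outside control-based bounds, cut at about 4.8% in these data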;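 also: value is the 4 h activation minus the activation read at time zero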
# ADAM10 confirm: human ADAM10 inhibition, confirmation; 2,100 compounds, 1% hits; ADAM10 QFRET peptide cleavage, EDANS fluorescence; shares compounds with ADAM10 inh; inhibition, % at 6.95 µM;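 active = inhibition above about 20% chosen separately for each screening run, limit read from the data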;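 also: 0% = DMSO wells and 100% = marimastat wells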
# ADAM17 counter: inhibits human ADAM17 in ADAM10 exosite counter-screen. shares compounds with ADAM10 inh. ADAM17 QFRET peptide cleavage, EDANS fluorescence. inhibition, % at 6.95 µM. 2,100 compounds, 0.5% hits;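 active = mean triplicate inhibition above the solvent-only control wells' mean plus 3 SD, cut at about 12% in these data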;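 also: 0% = DMSO wells and 100% = marimastat wells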
# ADAM10 counter: ADAM10 inhibition, counter-screen for ADAM17 exosite hits. shares compounds with ADAM17 inh. recombinant ADAM10, EDANS/DABCYL FRET peptide cleavage, 3 h. inhibition, % at 6.95 µM. 2,900 compounds, 47% hits;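 active = mean inhibition over the triplicate runs exceeds the activity threshold set in the earlier primary screen, cut at about 20% in these data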;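 also: 0% = DMSO wells and 100% = marimastat wells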
# ADAM17 confirm: human ADAM17 inhibition, confirmation; shares compounds with ADAM17 inh; recombinant ADAM17, EDANS/DABCYL QFRET peptide cleavage; inhibition, % at 6.95 µM; 2,900 compounds, 65% hits; AID 743257;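 active = mean inhibition across replicates above the hit cutoff set in the primary screen, cut at about 8.5% in these data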;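 also: 0% = DMSO wells and 100% = marimastat wells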
# * marks the source's active call; other numbers are inactive results; i = inactive; . = no result given. This is a sample that favours compounds with a hit; in the whole collection about 4.6% have one here.
SMILES,ADAM17 inh,proKLK7 act,ADAM10 inh,NR3A LBD binder,FAS TE block,FAS-TE inh conf,ADAM10 confirm,ADAM17 counter,others
Oc1ccc2c3c1O[C@H]1c4[nH]c5c(c4CC4(O)C(C2)N(CC2CC2)CCC314)CC1(O)[C@H]2Cc3ccc(O)c4c3[C@@]1(CCN2CC1CC1)C5O4 (stereo partly specified),-6,0,-4,.,.,.,.,.,
Cc1c(-c2cccc(Cl)c2)nc2ccccc2c1C(=O)N1CCC2(CC1)OCCO2,-3,0,0,-1,2,.,.,.,
COc1ccc(-n2nnnc2C(c2ccccc2)N2CCC(n3c(=O)[nH]c4ccccc43)CC2)cc1 (stereo unspecified),-1,0,2,.,25,.,.,.,
O=c1[nH]c2ccccc2n1C1CCN(C(c2ccccc2OC(F)(F)F)c2nnnn2-c2ccc3c(c2)OCCO3)CC1 (stereo unspecified),15*,0,33*,.,83*,19,11,2,
O=C1NCN(c2ccccc2)C12CCN(C(c1cccs1)c1nnnn1-c1ccc3c(c1)OCCO3)CC2 (stereo unspecified),9.0*,0,20,.,62*,22,.,.,ADAM10 counter=29*;ADAM17 confirm=13*
COC(=O)C1=C(c2ccc(OCc3ccccc3)cc2)C[C@@H]2CC[C@H]1N2C(=O)NCc1ccc(OC)c(OC)c1,5,1,12,2,12,.,.,.,
O=C1NCN(c2ccccc2)C12CCN(C(c1ccnc3ccccc13)c1nnnn1Cc1ccccc1)CC2 (stereo unspecified),-4,0,-11,.,7,.,.,.,
O=C1NCN(c2ccccc2)C12CCN(C(c1cccc3ccccc13)c1nnnn1Cc1ccccc1)CC2 (stereo unspecified),9.9*,0,21*,.,79*,4,11,4,ADAM10 counter=41*;ADAM17 confirm=17*
COc1ccc(-n2nnnc2C(c2cccc3ccccc23)N2CCC3(CC2)C(=O)NCN3c2ccccc2)cc1 (stereo unspecified),9,0,21*,.,84*,16,10,3,
COc1ccc(C(c2nnnn2-c2c(C)cccc2C)N2CCC(n3c(=O)[nH]c4ccccc43)CC2)cc1 (stereo unspecified),9.7*,0,23*,.,62*,35*,6,2,
COc1ccc(N2C(=O)NC(=O)/C(=C\c3ccccc3[N+](=O)[O-])C2=O)cc1,-6,-1,-9,-4,-4,.,.,.,
O=c1[nH]c2ccccc2n1C1CCN(C(c2cccs2)c2nnnn2-c2ccc3c(c2)OCCO3)CC1 (stereo unspecified),7,0,20*,.,63*,15,8,2,
Cc1nccc2c1[nH]c1ccccc12,-389,36*,i,2,-4,.,.,.,KLK7 act conf=32*;EDANS-DABCYL int=36*
S=P(c1ccccc1)(c1ccccc1)c1c[n+](Cc2ccccc2)c2ccccn12,-2,.,2,.,.,.,.,.,
O=c1c(C=NCc2cccs2)c(O)n(C2CCCCC2)c(=O)n1C1CCCCC1,3,0,4,-4,29,.,.,.,
O=C(c1ccc2c3c(cccc13)CC2)C1CCCN(CC2CC2)C1 (stereo unspecified),-298,43*,i,-3,-2,.,.,.,KLK7 act conf=-13;EDANS-DABCYL int=-4
